An excerpt weighted towards active compounds, which were near 3.5% of everything screened.
GPR151 activ – activators of human GPR151, primary screen, cell-based, PathHunter beta-arrestin, luminescence; activation, % at 11.2 µM; G-protein coupled receptor 151 (Homo sapiens), Q8TDV0; PathHunter beta-arrestin GPR151 cells; actives 1% (n = 650,000); AID 1508602, 2020; in the data active means activation above about 4.9%;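 further: 0% = median of compound wells and 100% = cells with positive control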
MITF primary – MITF inhibitors, primary screen, biochemical, AlphaScreen, human | inhibition, % at 2.6 µM | Microphthalmia-associated transcription factor (Homo sapiens), O75030 | AlphaScreen MITF homodimerization, bead proximity signal | actives 0.91% (n = 650,000) | AID 1259374, 2018; in the data active means inhibition above about 50%;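 further: 0% = vehicle wells with protein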
TEAD-YAP inh – TEAD-YAP interaction inhibition, primary screen, TEAD-YAP interaction inhibitor project, luminescence, HEK-TIYL cells; inhibition, % at 9.12 µM; actives 1.4% (n = 640,000); AID 1259422, 2018; TEAD-Gal4/YAP UAS-luciferase luminescence; in the data active means inhibition above about 32%;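 further: 0% = median of test compound wells and 100% = reference inhibitor wells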
FBW7 activator – FBW7 E3 ligase activators, primary screen, biochemical, AlphaScreen, human | AID 1259310, 2017 | F-box/WD repeat-containing protein 7 (Homo sapiens), Q969H0 | normalized activity (activation), % at 26.1 µM | actives 0.13% (n = 650,000) | AlphaScreen FBW7–phospho-cyclin E peptide binding, activator screen; in the data active means normalized activity above about 1.9%;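 further: purified mutant Fbw7 with reduced substrate affinity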
Target sequence (Q969H0 whole entry, looked up): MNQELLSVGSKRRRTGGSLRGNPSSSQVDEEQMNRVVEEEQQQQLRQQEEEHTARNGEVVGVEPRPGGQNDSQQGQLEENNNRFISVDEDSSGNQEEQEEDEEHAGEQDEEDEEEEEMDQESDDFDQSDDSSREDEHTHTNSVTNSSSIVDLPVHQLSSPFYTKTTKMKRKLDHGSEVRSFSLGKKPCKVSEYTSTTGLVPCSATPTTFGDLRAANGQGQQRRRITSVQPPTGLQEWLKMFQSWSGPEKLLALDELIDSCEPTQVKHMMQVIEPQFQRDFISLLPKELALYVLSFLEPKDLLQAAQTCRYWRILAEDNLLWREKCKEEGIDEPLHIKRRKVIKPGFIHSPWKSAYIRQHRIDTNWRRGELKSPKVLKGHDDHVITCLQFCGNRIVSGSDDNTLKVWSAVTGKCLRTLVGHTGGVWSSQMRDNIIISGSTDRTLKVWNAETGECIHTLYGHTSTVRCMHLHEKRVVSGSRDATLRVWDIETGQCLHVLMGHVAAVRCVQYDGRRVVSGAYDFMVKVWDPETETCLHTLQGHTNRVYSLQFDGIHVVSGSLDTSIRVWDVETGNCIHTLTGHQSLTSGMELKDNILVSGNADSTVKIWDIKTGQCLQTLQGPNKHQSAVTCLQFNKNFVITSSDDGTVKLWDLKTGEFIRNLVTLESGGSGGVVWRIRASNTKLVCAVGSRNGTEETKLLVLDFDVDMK
GPR151 conf act – GPR151 activators, triplicate retest, confirmation, cell-based, PathHunter beta-arrestin, luminescence | AID 1508609, 2020 | shares compounds with GPR151 activ | GPR151 PathHunter beta-arrestin cells, 90 min; % of EA-reagent control over plate median | activation, % at 11.2 µM | 6,700 tested, under 10 active;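 active means mean percent activation across replicates above the confirmation screen cutoff of 4.91%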
GPR119 counter – GPR119 activators in beta-arrestin cells, counter-screen for GPR151 activator project, cell-based, PathHunter beta-arrestin, luminescence, triplicate; actives 0.3% (n = 6,700); 90 min; 0 = compound-well median, 100 = enzyme-acceptor control; activation, % at 11.2 µM; shares compounds with GPR151 activ;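 active means mean percent activation in the counterscreen above 29.09%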;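 further: counterscreen on off-target GPR119 to flag nonselective hits from the GPR151 activator screen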
Starred values were filed as active, the others as inactive; ! = a repeat was not active.

Screening CC(=O)c1cc(F)c(N2CCN(C(=O)c3cc(F)c(F)cc3[N+](=O)[O-])CC2)cc1C returned GPR151 activ 5.3*, MITF primary 3, TEAD-YAP inh 4, FBW7 activator 0, GPR151 conf act 0 and GPR119 counter 4.
Screening CCC(=O)Nc1ccc2c(c1)C(=O)N(C1CCCCC1)C2=O returned GPR151 activ 0, MITF primary -1, TEAD-YAP inh -13 and FBW7 activator 0.
`COCC(=O)NNC(=O)C(C)Oc1ccc(Cl)cc1Cl` (centres undefined) gave GPR151 activ 5.0*, MITF primary -2, TEAD-YAP inh 10, FBW7 activator 0, GPR151 conf act 0 and GPR119 counter 8.
CC1(C)CC(=O)C(C=NCCc2cccc(Cl)c2)=C(O)C1 was read as GPR151 activ 5.4*, MITF primary 6, TEAD-YAP inh 21, FBW7 activator 0, GPR151 conf act -1 and GPR119 counter -16.
`CN(Cc1cscn1)Cc1ccc(C(=O)NCc2cccs2)c(=O)[nH]1` gave GPR151 activ -1, MITF primary 10, TEAD-YAP inh 9 and FBW7 activator -1.
For COC(=O)c1ccccc1NC(=O)C(C)C the results were GPR151 activ 5.3*, MITF primary -1, TEAD-YAP inh 9, FBW7 activator 1, GPR151 conf act 0 and GPR119 counter -11.
CC1CCN(C2CCN(Cc3cccc([N+](=O)[O-])c3)CC2)CC1 was read as GPR151 activ 0, MITF primary 18, TEAD-YAP inh -7 and FBW7 activator 0.
Screening O=C(Nc1onc2c1CCCC2)c1ccc(F)cc1 returned GPR151 activ -6, MITF primary -6, TEAD-YAP inh -1 and FBW7 activator 0.
For CCN(Cc1ccco1)C(=O)Cn1nc2n(Cc3ccccc3F)c3ccccc3n2c1=O the results were GPR151 activ 6.6*, MITF primary -7, TEAD-YAP inh 1, FBW7 activator 0, GPR151 conf act 0 and GPR119 counter 3.
`CCN(CC)c1ccc(/C=N/NC(=O)c2ccc(O)cc2O)cc1` gave GPR151 activ 6.0*, MITF primary 5, TEAD-YAP inh 74*, FBW7 activator 0, GPR151 conf act -1 and GPR119 counter -2.
For COc1ccc(CNC(=O)CSc2nnc(NC(=O)c3ccccc3Cl)s2)cc1 the results were GPR151 activ 6.3*, MITF primary -4, TEAD-YAP inh -26, FBW7 activator 0, GPR151 conf act 1 and GPR119 counter -4.
`O=C(NCCN1CCCC1)c1cn(-c2ccc(Cl)cc2)c(=O)c2ccccc12` gave GPR151 activ -1, MITF primary 8, TEAD-YAP inh 1 and FBW7 activator 0.
COc1ccccc1C(=O)Nc1ccc2c(C)cc(=O)oc2c1 was read as GPR151 activ 17*, MITF primary 13, TEAD-YAP inh -65, FBW7 activator 0, GPR151 conf act -1 and GPR119 counter -6.
CCc1nc2ccccc2c2nn(CC(=O)N3CCOCC3)c(=O)n12 was read as GPR151 activ 6.6*, MITF primary -6, TEAD-YAP inh -5, FBW7 activator 0, GPR151 conf act 0 and GPR119 counter 2.
CC(=O)Nc1ccc(NC(=O)c2cc3n(n2)C(C(F)(F)F)CC(C2CC2)N3)cc1 (centres undefined) was read as GPR151 activ 2, MITF primary -7, TEAD-YAP inh -2 and FBW7 activator 0.
Screening CC(C)(C)c1ccc(-c2n[nH]c(=S)n2-c2ccccc2)cc1 returned GPR151 activ 5.1*!, MITF primary 13, TEAD-YAP inh 1, FBW7 activator 0, GPR151 conf act -1 and GPR119 counter -13.
COc1ccc(Cl)cc1C1=N/C(=C/c2ccc(N(C)C)cc2)C(=O)O1 was read as GPR151 activ 1, MITF primary -6, TEAD-YAP inh 0 and FBW7 activator 0.
`O=c1[nH]c2ccccc2nc1C(F)(F)C(F)(F)C(F)(F)C(F)F` gave GPR151 activ 5.5*, MITF primary -7, TEAD-YAP inh 14, FBW7 activator 0, GPR151 conf act 0 and GPR119 counter -4.
For COc1ccc(SCCC(=O)Nc2ccc3sc(C)nc3c2)cc1 the results were GPR151 activ 6.2*, MITF primary 8, TEAD-YAP inh -9, FBW7 activator -1, GPR151 conf act 1 and GPR119 counter 8.
CCCC(=O)Nc1ccc(Nc2nc(C)cc(N3CCOCC3)n2)cc1 was read as GPR151 activ 1, MITF primary 2, TEAD-YAP inh 24 and FBW7 activator 0.
For COc1ccc(-c2noc(Nc3ccc(Cl)cc3)n2)cc1 the results were GPR151 activ 8.2*, MITF primary -2, TEAD-YAP inh -21, FBW7 activator 0, GPR151 conf act 0 and GPR119 counter -1.
Screening COc1cc(Nc2nc(N3CCC(N4CCOCC4)CC3)nc3c2ncn3-c2ccsc2)cc(OC)c1OC returned GPR151 activ 1, MITF primary 6, TEAD-YAP inh 5 and FBW7 activator 0.
Screening Cc1ccc(/C=C2\SC(=O)N(C)C2=O)cc1[N+](=O)[O-] returned GPR151 activ 0, MITF primary -5, TEAD-YAP inh 3 and FBW7 activator 0.
`COc1ccc(OC)c(C(=O)COC(=O)c2cc(C)oc2C)c1` gave GPR151 activ 13*, MITF primary -3, TEAD-YAP inh -8, FBW7 activator 0, GPR151 conf act 1 and GPR119 counter 11.
`Cc1ccc(CNC(=O)c2csnn2)cc1` gave GPR151 activ 13*, MITF primary 7, TEAD-YAP inh -3, FBW7 activator 0, GPR151 conf act 1 and GPR119 counter 7.
Screening CC(=O)Nc1ccnn1C1CCN(Cc2cccc3c2oc2ccccc23)CC1 returned GPR151 activ 0, MITF primary 4, TEAD-YAP inh -9 and FBW7 activator 0.
Screening O=C(CSc1nnc2sc3ccccc3n12)Nc1cccc(C(F)(F)F)c1 returned GPR151 activ -1, MITF primary 25, TEAD-YAP inh 1 and FBW7 activator 0.
